The whole screen tested about 300,000 compounds, of which about 3,200 (1.1%) were called active. The entries come from a sample that favours actives as a whole. Values without a mark were called inactive. Cut-off read from the data, not from the text of the source: active = inhibition above about 75%; inconclusive = no clear call, values can overlap the other calls; inactive = below that; tested in HMLE shEcad cells.

For orientation: inhibition means the drop in the measured response relative to a control, in per cent.

A short description of this experiment: growth suppression of cancer stem-like cells – cell-based, luminescence, primary screen (AID 2717). The settings on record: cancer stem cell-like cells viability, at 7.5 µM, active compounds read high.
As to `c1ccc(-c2ccc(OCCN3CCOCC3)cc2)cc1`, the inhibition was 5.72%.

Consider `Cc1ccc(C)c(S(=O)(=O)N2CCN(c3ncnc4sccc34)CC2)c1`, for which the inhibition was 101% (active).

With `Cc1ccc(C(=O)OCC(=O)NCc2cc(C)c(O)c(C)c2)cc1S(=O)(=O)N1CCCCC1`, the inhibition was -3.22%.

For `COc1cc(C(=O)OCc2cc(=O)n3ccsc3n2)ccc1OC(C)C`, the inhibition was -20.6%.

Consider `COc1ccc(Nc2cc(Cl)ccc2C(=O)O)cn1`, for which the inhibition is 5.84%.

As for `c1cncc(-c2nnc3n2C2(CCCCC2)Cc2ccccc2-3)c1`, the inhibition was 2.64%.

Turning to `COc1ccc2c(c1)O/C(=C\c1ccccc1O)C2=O`, the inhibition is -1.63%.

Take `COc1cc(OC)cc(-c2nnc(N(C)C(=O)c3ccncc3)s2)c1`: the inhibition was -13.2%.

Regarding `O=C(/C(=C/c1cccc(Cl)c1)c1nc2ccccc2[nH]1)c1ccccc1`, the inhibition is 79.9% (active).

Turning to `COc1ccccc1-c1nnc(-c2ccc(F)cc2)o1`, the inhibition is 4.47%.

For the compound `CC(C)(c1ccccc1)c1ccc(OCCN)cc1`, the inhibition is 37%.

Regarding `CN1C(=O)[C@H]2[C@@H](/C=C/c3ccccc3)N3C(=O)CN(Cc4ccc(-c5ccccc5)cc4)C(=O)[C@@]3(C)[C@H]2C1=O`, the inhibition was -4%.

As to `O=C(CCc1ccc(S(=O)(=O)N2CCOCC2)cc1)OCC(=O)c1ccc(Br)cc1`, the inhibition was 7.19%.

On to `c1ccc(-c2cc(N3CCCCC3)c3ccccc3n2)cc1`, for which the inhibition was 38.6%.

On to `O=C(N=C1SC2CS(=O)(=O)CC2N1c1ccccc1)c1ccccc1` (stereo unspecified), for which the inhibition is -9.26%.

Take `CCOc1ccc2nc(NC(=O)c3cc([N+](=O)[O-])ccc3N3CCOCC3)sc2c1`: the inhibition is 36.3%.

Consider `O=S(=O)(Nc1ccc(O)c2ccccc12)c1ccc(OC(F)(F)F)cc1`, for which the inhibition is 106% (active).

With `Cc1nn(-c2ccccc2)c(C)c1NC(=O)COc1ccc(Cl)cc1Cl`, the inhibition was 22.1%.

As to `CN(C)c1ccc(/C=C/C(=O)c2ccc(C(C)(C)C)cc2)cc1[N+](=O)[O-]`, the inhibition is 75.4% (active).

For `Fc1ccccc1-c1cc2cc3c(cc2cn1)OCO3`, the inhibition is 14.4%.

For `O=C(Nc1cc(-c2ccccc2)nn1-c1ccccc1F)c1ccc([N+](=O)[O-])cc1`, the inhibition was 1.45%.

On to `CC[C@H]1CN2CCc3cc(OC)c(OC)cc3[C@@H]2C[C@@H]1C[C@H]1NCCc2cc(OC)c(OC)cc21`, for which the inhibition was 76.3% (active).

Turning to `CCOC(=O)C1=C(NC(=S)NC(=O)c2ccccc2)c2ccccc2CC1(C)C`, the inhibition is 3.23%.

In the case of `COc1ccc2[nH]c(=S)cc(C)c2c1`, the inhibition is -16.3%.

In the case of `CCn1c(C)c(C)c2cc(C(=O)N3CCN(c4cccc(C)c4C)CC3)ccc21`, the inhibition was 120% (active).

With `Cc1cccc(-n2ncc3c(=O)[nH]c(SCC(=O)Nc4cc(C)on4)nc32)c1`, the inhibition is -7.48%.

Take `CCOC(=O)N1CCN(C(=O)COCc2cc(-c3ccc4c(c3)OCO4)on2)CC1`: the inhibition is -12.8%.

As to `Cc1ccc(NC(=O)C2CCC(C(C)(C)C)CC2)cc1S(=O)(=O)N1CCOCC1` (stereo unspecified), the inhibition was 45.1%.

Take `COc1ccc(C#Cc2c(-c3ccc(OC)cc3)oc3ccc(-c4ccc5c(c4)OCO5)cc23)cc1`: the inhibition was -6.59%.

With `OC(CNCC1CCCO1)Cn1c2ccc(Br)cc2c2cc(Br)ccc21` (stereo unspecified), the inhibition is 116% (active).

`O=C(COC(=O)C1CCCO1)Nc1nc(-c2ccc(F)cc2)cs1` (stereo unspecified): the inhibition is -5.39%.

`CCc1c(C)sc(NC(=O)/C=C/c2ccc3c(c2)OCO3)c1C(=O)OC`: the inhibition was 96.5% (active).

Consider `CCOC(=O)c1cnc(-n2nc(C)cc2C)nc1Nc1cccc(C(C)=O)c1`, for which the inhibition is -9.8%.

For `O=C(CS(=O)(=O)c1cn(Cc2cccc(F)c2)c2ccccc12)N1CCCCC1`, the inhibition was -3.16%.

For `CC1CCCCC12NC(=O)N(CC(=O)OCc1c(F)cccc1Cl)C2=O` (stereo unspecified), the inhibition is -8.77%.

On to `CC(C)(C)OC(=O)C[C@@H]1C/C=C\C[C@@H](CC(=O)NCCO)C(=O)N[C@H](Cc2c[nH]c3ccccc23)COC1=O`, for which the inhibition was -11.3%.

On to `S=C(Nc1cccc(Cl)c1)Nc1ccc2c(c1)OCCO2`, for which the inhibition was 4.65%.

On to `CCC(CO)Oc1cc(NC(=O)c2cccc(F)c2)c2ncn(C(C)C)c2c1` (stereo unspecified), for which the inhibition was -13.2%.

`COc1ccc(C=Nc2cccc3ncccc23)cc1`: the inhibition is -1.64%.

Take `O=C(Nc1ccncc1)c1ccc(Cl)c([N+](=O)[O-])c1`: the inhibition was 2.54%.

Regarding `CCOC(=O)c1c(-c2ccccc2)oc2cc(Br)c(O)c(C=O)c12`, the inhibition was 100% (active).

With `CCCN1CCN(C(=O)CCCNC(=O)c2ccc(Cl)cc2)CC1`, the inhibition is -11.6%.

Take `CC(C)(C)OC(=O)C[C@@H]1C/C=C\C[C@@H](CC(=O)N[C@H](CO)Cc2ccccc2)C(=O)NCCOC1=O`: the inhibition is -6.88%.

On to `COc1ccc(C2(C)ON(c3ccccc3C(F)(F)F)C2=O)cc1` (stereo unspecified), for which the inhibition is 6.61%.

With `Cc1cccc(-c2oc3ccc(-c4ccc5c(c4)OCO5)cc3c2C#Cc2cncn2C)c1`, the inhibition is 94.9% (active).

Turning to `O=C(COC(=O)CN1C(=O)C2CCCCC2C1=O)Nc1ccc(F)c(F)c1F` (stereo unspecified), the inhibition is -26.6%.

Consider `Cc1nn(-c2ccccc2)nc1C(=O)OCC(=O)N1CCCCC1C` (stereo unspecified), for which the inhibition was 3.22%.

For the compound `Cc1ccc(-c2csc(-c3c[nH]c4ccccc34)n2)cc1`, the inhibition is 0.177%.

With `N#CCCN(C(=O)COC(=O)c1ccc2c(c1)OCCO2)c1ccccc1`, the inhibition is -4.1%.

`COc1ccc2c(c1)c1ncn(Cc3ccccn3)c(=O)c1n2C`: the inhibition was -14.9%.

For the compound `C/C(N)=C(/C#N)C(=O)COC(=O)c1cc(-c2ccc(C)cc2)nc2ccccc12`, the inhibition is 101% (active).

Turning to `CCCc1cc(-c2nc(-c3ccc(C)cc3)cs2)ccn1`, the inhibition was 101% (active).

On to `CNC[C@H]1Oc2c(NC(=O)C3CCCCC3)cccc2C(=O)N([C@H](C)CO)C[C@@H]1C`, for which the inhibition was 1.2%.

Turning to `CO[C@@H]1[C@@H](OC(N)=O)[C@@H](O)C(Oc2ccc3c(O)c(NC(=O)c4ccc(O)c(CC=C(C)C)c4)c(=O)oc3c2C)OC1(C)C` (stereo partly specified), the inhibition is -16%.

For the compound `O=C(OCC(=O)N1CCc2ccccc21)c1ccc([N+](=O)[O-])cc1`, the inhibition is 8.88%.

For `COc1cc(/C=C/C(=O)Nc2ccc(OC)c(S(=O)(=O)N3CCOCC3)c2)ccc1OCC#N`, the inhibition is 42.4%.

Take `COc1ccccc1N1CCN(C(=O)CSc2ncnc3c2cnn3-c2ccc(C)c(C)c2)CC1`: the inhibition was 75.8% (active).

Regarding `NC(=O)NC(=O)CSc1nc2cc([N+](=O)[O-])ccc2n1-c1cccc(C(F)(F)F)c1`, the inhibition was 84.3% (active).

Take `O=C(NCc1ccc2c(c1)OCO2)c1c(-c2ccsc2)sc2ccccc12`: the inhibition was 58.2%.

Take `O=S(=O)(c1ccccc1)c1nc(-c2ccccc2)oc1NCCCN1CCOCC1`: the inhibition is -5.33%.

Take `COc1cc(OC)c(C(=O)NNC(=O)c2ccccc2-n2cccc2)cc1OC`: the inhibition was 17.7%.

For `Cc1cccc(NC(=O)c2sc(-c3ccccc3)nc2-c2ccc([N+](=O)[O-])cc2)c1`, the inhibition was 12.3%.

Take `CCCc1cc(=O)[nH]c(SCC(=O)c2c(N)n(CC(C)C)c(=O)n(C)c2=O)n1`: the inhibition is 83.8% (active).

In the case of `O=c1[nH]n(-c2ccc([N+](=O)[O-])cc2)c(=O)c2ccccc12`, the inhibition is -17.2%.

`COc1ccc(/C=C/c2c(-c3cccc(C)c3)oc3ccc(-c4ccc5c(c4)OCO5)cc23)cc1`: the inhibition was -7.1%.

As to `CSc1nc2ccc(NC(=O)c3c(F)cccc3F)cc2s1`, the inhibition was 4.73%.

As for `COc1ccc(Oc2c(Cl)cnn(-c3ccccc3)c2=O)cc1`, the inhibition is 22%.

For `COc1ccc(CCNc2nc(C)cc(C)n2)cc1OC`, the inhibition is -36.8%.

For the compound `Cc1ccc(C)c(NC(=O)COC(=O)c2nn(C)c(=O)c3ccccc23)c1`, the inhibition was -4.9%.

With `COC(=O)Cc1[nH]n(-c2nc3ccccc3s2)c(=O)c1C(C)=Nc1ccc(OC)cc1`, the inhibition was 32.2%.

Regarding `COC(=O)c1sc(-c2ccc(C(C)(C)C)cc2)cc1NC(=O)/C=C/C(=O)O`, the inhibition was 119% (active).

As to `Cc1cc(OCCN2CCCC2)ccc1C(C)C`, the inhibition is 1.11%.

Turning to `Oc1ccccc1N1CCN(C(=S)NCc2ccccc2)CC1`, the inhibition was 12%.

With `Cc1nn(C)c(C)c1NS(=O)(=O)c1ccc(OC(F)(F)F)cc1`, the inhibition was 1.58%.

`CC1(C)CC[C@]2(C(=O)O)CC[C@]3(C)C(=CCC4[C@@]5(C)CC[C@H](O)C(C)(C)C5[C@H](O)C[C@]43C)[C@@H]2C1` (stereo partly specified): the inhibition is -4.41%.

On to `O=C(OCC(=O)N1CCN(C(=O)c2ccco2)CC1)c1c(Cl)cccc1Cl`, for which the inhibition was -3.78%.

In the case of `O=C(NC(Nc1nc2ccc([N+](=O)[O-])cc2s1)(C(F)(F)F)C(F)(F)F)c1ccccc1`, the inhibition is 98.4% (active).

In the case of `O=C1C=C(c2ccnc3cc(Cl)ccc23)C[C@@H](c2ccc3c(c2)OCO3)C1`, the inhibition is 6.37%.

As for `OC(COc1cccc2ccccc12)CN1CCN(c2ccccn2)CC1` (stereo unspecified), the inhibition is -5.87%.

Regarding `CCOc1ccccc1Nc1nnc(SCC(=O)NCC2CCCO2)s1` (stereo unspecified), the inhibition is -6.96%.

`CC1CCCCC1NC(=O)COc1ccc(C#N)cc1` (stereo unspecified): the inhibition was -1.85%.

Turning to `O=C(CNC(=O)c1ccco1)NNC(=O)c1ccc(Br)cc1`, the inhibition is 5.78%.

Regarding `Cc1cccc(N=C2NC(=O)/C(=C/c3cn(C)c4ccccc34)S2)c1`, the inhibition was 47.4%.

For the compound `O=C(NCCc1ccccc1)C1CCN(S(=O)(=O)c2ccc(Br)s2)CC1`, the inhibition is -3.18%.

In the case of `Cc1cc(NC(=O)CN2C(=O)NC(CC(C)C)C2=O)no1` (stereo unspecified), the inhibition was -1.14%.

For the compound `OCCNc1nc(Nc2ccc(Cl)c(Cl)c2)nc2ccccc12`, the inhibition was 102% (active).

With `COc1cc(OC)cc(-c2sc3ccc(OC)cc3c2-c2ccc3cc[nH]c3c2)c1`, the inhibition is 137% (active).

For the compound `Oc1c(C=Nc2cccc3nsnc23)ccc2ccccc12`, the inhibition is 87.2% (active).

As for `CS(=O)(=O)c1ccc(C(=O)NNC(=O)c2cccs2)cc1`, the inhibition is -0.179%.

`Cc1csc(NC(=O)NC2(C(F)(F)F)Oc3ccccc3O2)n1`: the inhibition is 36.6%.

Regarding `Cc1ccc2[nH]c(=O)c(CC(=O)O)c(-c3ccccc3)c2c1`, the inhibition was -9.95%.

(Values after PubChem BioAssay AID2717 (Broad Institute, 2010).)
